± gives the standard deviation of the averaged measurements.

Test [1] concerns DLD1. Nature of the test: cell viability (CellTiter-Glo) relative to plate median (fraction of plate median); higher = more viable cells. As to conditions: 5 µM; treatment time 24 h; reporter: 7TFP. Summed up: (§1)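 Stable lentiviral TCF/Wnt firefly luciferase reporters (7TFP or TCF4/Wnt) were present in the colorectal cancer cell lines used. These cells received library compounds at a final 5 µM for 24 h, and parallel plates were read for firefly luciferase or CellTiterGlo luminescence. Each well was normalised to the plate median, and the value reported is the mean of two independent replicates.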
(In ATP-based viability assays light output follows the ATP content of the culture.)

For test [2], the system named is HCT116. Described as above. As to conditions: 5 µM; treatment time 24 h; reporter: TCF4/Wnt. An outline of the steps:
as §1

Test [3] has as its system SW480. The test is described as above. Conditions: 5 µM; treatment time 24 h; reporter: 7TFP. Summed up: as §1
The subject of test [4] is DLD1. Nature of the test: TCF/Wnt firefly luciferase reporter signal relative to plate median (fraction of plate median); higher = higher Wnt reporter signal. Conditions: 5 µM; treatment time 24 h; reporter: 7TFP. An outline of the steps: as §1
Test [5] deals with SW480. Described as above. As to conditions: 5 µM; treatment time 24 h; reporter: 7TFP. Summed up: as §1

With `COc1ccc2ccc(=O)oc2c1`, the cell viability in test [1] stood at 1.02 ± 0.021; in test [2], 0.992 ± 0.025; in test [3], 0.97 ± 0.0071. Moreover, the “TCF/Wnt firefly luciferase reporter signal” value in test [4] amounted to 0.973 ± 0.053; in test [5], 0.915 ± 0.12.

Consider `COc1ccc2c(=O)c(CC(=O)O)coc2c1`, for which the cell viability in test [1] worked out at 0.968 ± 0.059; in test [2], 0.984 ± 0.08; in test [3] it was 0.968 ± 0.012. Further, the “TCF/Wnt firefly luciferase reporter signal” value in test [4] is 1 ± 0.021; in test [5] it was 0.985 ± 0.092.

Regarding `CC(=O)OCC(=O)[C@@]1(O)[C@@H](C)C[C@H]2[C@@H]3CCC4=CC(=O)C=C[C@]4(C)[C@@]3(F)[C@@H](O)C[C@@]21C`, the figures for the cell viability in test [1], in test [2] and in test [3] were 1.04 ± 0.014, 1.17 ± 0.11 and 1 ± 0.026, respectively. The “TCF/Wnt firefly luciferase reporter signal” value in test [4] was found to be 0.989 ± 0.011; in test [5], 0.876 ± 0.14.

Consider `CN1CCc2c(c3ccccc3n2Cc2ccccc2)C1`, for which the cell viability in test [1] came out at 1.01 ± 0.051; in test [2], 1.01 ± 0.029; in test [3], 1.04 ± 0.035. The “TCF/Wnt firefly luciferase reporter signal” value was 1.05 ± 0.1 in test [4] and 0.961 ± 0.14 in test [5].

Consider `C1CCN2C[C@@H]3C[C@@H](CN4CCCC[C@@H]34)[C@H]2C1`, for which the figures for the cell viability in test [1], in test [2] and in test [3] were 1.08 ± 0.12, 1.04 ± 0.021 and 1.05 ± 0.021, respectively. In addition, the “TCF/Wnt firefly luciferase reporter signal” value amounted to 1.16 in test [4] and 0.948 ± 0.053 in test [5].

Take `Cc1cc2cc3c(C)cc(=O)oc3c(C)c2o1`: the cell viability in test [1] was found to be 1.07 ± 0.021; in test [2], 0.954 ± 0.034; in test [3], 1 ± 0.022. For the same compound, the “TCF/Wnt firefly luciferase reporter signal” value was 1.14 ± 0.11 in test [4] and 0.895 ± 0.037 in test [5].

Consider `COC1=CC(=O)C(O)=C/C1=C\C=C\c1ccccc1`, for which the cell viability in test [1] was determined as 1 ± 0.013; in test [2] it was 1.06 ± 0.12; in test [3], 1 ± 0.057. Moreover, the “TCF/Wnt firefly luciferase reporter signal” value in test [4] came to 1.1 ± 0.064; in test [5] it was 0.905 ± 0.1.

For `COc1ccc([C@@H]2Sc3ccccc3N(CCN(C)C)C(=O)[C@@H]2OC(C)=O)cc1`, the cell viability was 0.931 ± 0.17 in test [1], 0.975 ± 0.028 in test [2] and 1.01 ± 0.033 in test [3]. Also, the “TCF/Wnt firefly luciferase reporter signal” value is 0.883 ± 0.029 in test [4] and 0.989 ± 0.059 in test [5].

In the case of `OCCOCCN1CCN(C(c2ccccc2)c2ccc(Cl)cc2)CC1` (stereo not given), the cell viability in test [1] was 0.978 ± 0.045; in test [2] it was 1.07 ± 0.014; in test [3], 1.01 ± 0.026. For the same compound, the “TCF/Wnt firefly luciferase reporter signal” value in test [4] is 1.03 ± 0.021; in test [5] it was 1.075 ± 0.0071.

`CC(C)NNC(=O)c1ccncc1`: the cell viability was determined as 1.02 ± 0.029 in test [1], 0.992 ± 0.054 in test [2] and 1 ± 0.083 in test [3]. Besides, the “TCF/Wnt firefly luciferase reporter signal” value in test [4] is 1.07 ± 0.042; in test [5] it was 1.01 ± 0.021.

Turning to `Cn1nnnc1SCC1=C(C(=O)O)N2C(=O)[C@@H](NC(=O)[C@H](OC=O)c3ccccc3)[C@H]2SC1`, the results for the cell viability in test [1], in test [2] and in test [3] were 1.02, 0.932 ± 0.056 and 1.03 ± 0.044, respectively. For the same compound, the “TCF/Wnt firefly luciferase reporter signal” value in test [4] turned out to be 0.9225 ± 0.00071; in test [5], 0.992 ± 0.04.

Turning to `CC(C)CCC[C@@H](C)[C@H]1CC[C@H]2[C@@H]3C(=O)C=C4C[C@@H](O)CC[C@]4(C)[C@H]3CC[C@]12C`, the values for the cell viability in test [1], in test [2] and in test [3] were 1.1 ± 0.092, 0.99 and 1.04 ± 0.1, respectively. Besides, the “TCF/Wnt firefly luciferase reporter signal” value in test [4] worked out at 0.959 ± 0.018; in test [5], 1.01 ± 0.027.

Regarding `CC(CCc1ccccc1)NCC(O)c1ccc(O)c(C(N)=O)c1` (stereo not given), the cell viability in test [1] was found to be 1.01 ± 0.12; in test [2], 1.08 ± 0.014; in test [3], 0.943 ± 0.044. Further, the “TCF/Wnt firefly luciferase reporter signal” value in test [4] came out at 0.935 ± 0.012; in test [5], 0.939 ± 0.046.

For `Cc1cn[nH]c1`, the cell viability in test [1] came to 0.959 ± 0.021; in test [2] it was 0.939 ± 0.018; in test [3] it was 1.01 ± 0.021. Moreover, the “TCF/Wnt firefly luciferase reporter signal” value in test [4] was found to be 0.768; in test [5], 0.892 ± 0.11.

As to `O=c1[nH]cnc2c1ncn2[C@@H]1O[C@H](CO)[C@@H](O)[C@H]1O`, the cell viability in test [1] came to 1.09 ± 0.085; in test [2], 1.05; in test [3], 0.976 ± 0.028. Further, the “TCF/Wnt firefly luciferase reporter signal” value in test [4] came out at 0.975 ± 0.093; in test [5] it was 0.969 ± 0.1.

`OC1(c2ccc(Cl)c(C(F)(F)F)c2)CCN(CCCC(c2ccc(F)cc2)c2ccc(F)cc2)CC1`: the values for the cell viability in test [1], in test [2] and in test [3] were 0.982 ± 0.14, 1.08 ± 0.071 and 0.994 ± 0.023, respectively. The “TCF/Wnt firefly luciferase reporter signal” value in test [4] amounted to 1.1 ± 0.21; in test [5] it was 0.931 ± 0.092.

As for `CC(C)CCCCCCCCC1CC(=O)NC(CCC(=O)O)C(=O)NC(CC(C)C)C(=O)NC(CC(C)C)C(=O)NC(C(C)C)C(=O)NC(CC(=O)O)C(=O)NC(CC(C)C)C(=O)NC(CC(C)C)C(=O)O1` (stereo not given) [Surfactin B1], the values for the cell viability in test [1], in test [2] and in test [3] were 0.959 ± 0.072, 0.925 ± 0.018 and 0.962 ± 0.038, respectively. Further, the “TCF/Wnt firefly luciferase reporter signal” value came out at 0.92 ± 0.21 in test [4] and 1.01 ± 0.015 in test [5].

As for `O=C(OC[C@H]1O[C@@H](OC(=O)c2cc(O)c(O)c(OC(=O)c3cc(O)c(O)c(O)c3)c2)[C@H](OC(=O)c2cc(O)c(O)c(OC(=O)c3cc(O)c(O)c(O)c3)c2)[C@@H](OC(=O)c2cc(O)c(O)c(OC(=O)c3cc(O)c(O)c(O)c3)c2)[C@@H]1OC(=O)c1cc(O)c(O)c(OC(=O)c2cc(O)c(O)c(O)c2)c1)c1cc(O)c(O)c(OC(=O)c2cc(O)c(O)c(O)c2)c1`, the cell viability in test [1] came out at 1.025 ± 0.0071; in test [2], 0.915 ± 0.04; in test [3], 1 ± 0.05. For the same compound, the entries for the “TCF/Wnt firefly luciferase reporter signal” value in test [4] and in test [5] were 0.794 ± 0.055 and 0.913 ± 0.047, respectively.

For `CC(C)OC(=O)C(C)(C)Oc1ccc(C(=O)c2ccc(Cl)cc2)cc1`, the figures for the cell viability in test [1], in test [2] and in test [3] were 1.08 ± 0.071, 1.045 ± 0.0071 and 1.04, respectively. Besides, the “TCF/Wnt firefly luciferase reporter signal” value in test [4] turned out to be 0.917 ± 0.14; in test [5] it was 0.939 ± 0.015.

On to `CC1(C)CC[C@]2(C(=O)O)[C@H](O)C[C@]3(C)C(=CC[C@@H]4[C@@]5(C)CC[C@H](O)C(C)(C)[C@@H]5CC[C@]43C)[C@H]2C1`, for which the cell viability is 0.9085 ± 0.0035 in test [1], 0.94 ± 0.16 in test [2] and 0.9525 ± 0.0092 in test [3]. The “TCF/Wnt firefly luciferase reporter signal” value is 0.919 ± 0.033 in test [4] and 0.999 ± 0.016 in test [5].

Regarding `O=C1CN(/N=C/c2ccc([N+](=O)[O-])o2)C(=O)N1`, the cell viability in test [1] worked out at 1.03 ± 0.11; in test [2] it was 1.02 ± 0.037; in test [3], 0.949. Also, the “TCF/Wnt firefly luciferase reporter signal” value came out at 0.954 ± 0.043 in test [4] and 0.995 ± 0.12 in test [5].

`CCC(C)(C)C(=O)O[C@H]1C[C@@H](C)C=C2C=C[C@H](C)[C@H](CC[C@@H]3C[C@@H](O)CC(=O)O3)[C@H]21`: the cell viability in test [1] amounted to 0.864 ± 0.23; in test [2] it was 0.8745 ± 0.005; in test [3] it was 0.99 ± 0.071. Moreover, the “TCF/Wnt firefly luciferase reporter signal” value worked out at 0.902 ± 0.34 in test [4] and 0.827 ± 0.41 in test [5].

With `CCCc1cc(C(N)=S)ccn1`, the cell viability came out at 0.972 ± 0.022 in test [1], 1.05 ± 0.021 in test [2] and 0.976 ± 0.063 in test [3]. In addition, the figures for the “TCF/Wnt firefly luciferase reporter signal” value in test [4] and in test [5] were 1.015 ± 0.0071 and 1.04 ± 0.021, respectively.

As to `Nc1ccc(S(=O)(=O)c2ccc(N)cc2)cc1`, the values for the cell viability in test [1], in test [2] and in test [3] were 1.08 ± 0.057, 0.956 ± 0.063 and 1.02, respectively. Moreover, the “TCF/Wnt firefly luciferase reporter signal” value amounted to 0.94 ± 0.054 in test [4] and 0.922 ± 0.059 in test [5].

In the case of `c1ccc2c(c1)CCCC2C1=NCCN1` (stereo not given), the cell viability in test [1] was determined as 1.02 ± 0.014; in test [2] it was 1.125 ± 0.0071; in test [3], 1.07 ± 0.05. Also, the “TCF/Wnt firefly luciferase reporter signal” value in test [4] was determined as 1.08 ± 0.19; in test [5], 0.985 ± 0.0014.

With `C/C(=C\C(=O)OCCCCCCCCC(=O)O)C[C@@H]1OC[C@H](C[C@@H]2O[C@H]2[C@@H](C)[C@H](C)O)[C@@H](O)[C@H]1O`, the cell viability in test [1] came out at 0.973 ± 0.052; in test [2], 1 ± 0.025; in test [3] it was 0.939 ± 0.017. Besides, the “TCF/Wnt firefly luciferase reporter signal” value in test [4] is 0.9545 ± 0.0021; in test [5], 1.03 ± 0.028.

As for `CC(CCC(=O)O)[C@H]1CCC2C3C[C@H](O)[C@@H]4C[C@H](O)CC[C@]4(C)C3CC[C@@]21C` (stereo partly drawn) [alpha-HYDROXYDEOXYCHOLIC ACID], the cell viability in test [1] is 1.04 ± 0.13; in test [2], 1.1 ± 0.078; in test [3], 1.06 ± 0.014. The “TCF/Wnt firefly luciferase reporter signal” value in test [4] turned out to be 0.947 ± 0.1; in test [5] it was 0.974 ± 0.052.
